According to PubChem BioAssay (NCI):
The panel holds about 79,000 compounds, 15% with a hit somewhere; the sample as a whole holds those more often. Activity calls are given as the source filed them. Cut-off read from the data, not from the text of the source: active = growth inhibition above about 70%; inactive = the rest.

Key:
[1] = NCI Yeast Anticancer Drug Screen. Data for the rad52 strain (AID 147);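 note: 0% = growth of vehicle-treated control cultures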; conditions: S. cerevisiae rad52 mutant growth inhibition, stronger effect = higher value
In short: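 Genetically altered yeast (DNA damage repair defect) treated with compound; inhibition calculated relative to vehicle.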

[2] = NCI Yeast Anticancer Drug Screen. Data for the rad50EPP+ strain (AID 151);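 note: 0% = growth of vehicle-treated control cultures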; conditions: S. cerevisiae rad50 mutant strain, stronger effect = higher value
In short: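 Strain rad50EPP+; compound exposure; % growth inhibition vs vehicle.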

[3] = NCI Yeast Anticancer Drug Screen. Data for the mgt1 strain (AID 153); conditions: S. cerevisiae mgt1 mutant growth inhibition, stronger effect = higher value
In short: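 Read-out: yeast growth inhibition vs vehicle control. Strain mgt1, drawn from a panel altered in DNA damage repair or cell cycle control.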

[4] = NCI Yeast Anticancer Drug Screen. Data for the rad50 strain (AID 155);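 note: 0% = growth of vehicle-only cultures of the same strain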; conditions: S. cerevisiae rad50 strain growth inhibition, stronger effect = higher value
In short: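 Vehicle-treated cultures provide the reference for the growth inhibition reported for compound-exposed, repair-deficient yeast.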

[5] = NCI Yeast Anticancer Drug Screen. Data for the mec2-1 strain (AID 157); conditions: S. cerevisiae mec2-1 strain, stronger effect = higher value
In short: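 Cells of the genetically defined mec2-1 yeast strain are incubated with test compound. Inhibition of growth is calculated against vehicle-treated controls.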

[6] = NCI Yeast Anticancer Drug Screen. Data for the rad14 strain (AID 159);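 note: 0% = growth of vehicle-treated control cultures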; conditions: S. cerevisiae rad14 strain growth inhibition, stronger effect = higher value
In short: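 Inhibition of growth is reported for a repair-deficient yeast mutant following compound treatment, calculated relative to cultures that received vehicle.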

[7] = NCI Yeast Anticancer Drug Screen. Data for the sgs1 mgt1 strain (AID 161);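 note: 0% = growth of cultures given vehicle only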; conditions: S. cerevisiae sgs1 mgt1 strain, stronger effect = higher value
In short: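 Test agents were incubated with a DNA-repair-mutant yeast strain. Growth was then read and compared against vehicle-treated controls.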

[8] = NCI Yeast Anticancer Drug Screen. Data for the CLN2oe strain (AID 163);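 note: 0% = growth of vehicle-only control cultures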; conditions: S. cerevisiae CLN2oe strain, stronger effect = higher value
In short: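 Strain altered in cell-cycle control, incubated with compound; growth compared to solvent-treated controls.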

[9] = NCI Yeast Anticancer Drug Screen. Data for the cln2 rad14 strain (AID 165);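 note: 0% = growth equal to vehicle treated cultures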; conditions: S. cerevisiae cln2 rad14 strain, stronger effect = higher value
In short: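 The screen exposed genetically defined yeast (cln2 rad14) to test compounds and scored growth inhibition relative to vehicle-treated controls.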

[10] = NCI Yeast Anticancer Drug Screen. Data for the bub3 strain (AID 167); conditions: S. cerevisiae bub3 mutant strain, stronger effect = higher value
In short: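 Mutant yeast screening strain plus compound; vehicle-treated cultures serve as the 0% inhibition reference.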

[11] = NCI Yeast Anticancer Drug Screen. Data for the wt2 strain (AID 169); conditions: S. cerevisiae wt2 strain growth inhibition, stronger effect = higher value
In short: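 Steps: yeast strain treated with compound; growth recorded; inhibition calculated relative to cultures given vehicle alone.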

[12] = NCI Yeast Anticancer Drug Screen. Data for the mlh1 strain (AID 171);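 note: 0% = growth of vehicle-treated control cultures of the same strain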; conditions: S. cerevisiae mlh1 strain growth inhibition, stronger effect = higher value
In short: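 Yeast screen: mutant strain plus compound, growth scored against vehicle control wells.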

[13] = NCI Yeast Anticancer Drug Screen. Data for the sgs1 strain (AID 173);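 note: 0% = growth of vehicle-only control cultures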; conditions: S. cerevisiae sgs1 mutant, stronger effect = higher value
In short: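 Inhibition of yeast growth served as the measure. The mutant strain was treated with each compound, and growth was normalised to cultures receiving vehicle alone.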

[14] = NCI Yeast Anticancer Drug Screen. Data for the mlh1 rad18 strain (AID 175); conditions: S. cerevisiae mlh1 rad18 strain growth inhibition, stronger effect = higher value
In short: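 Compound-treated yeast growth, normalised to vehicle controls. Strain bears defined DNA repair mutations.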

[15] = NCI Yeast Anticancer Drug Screen. Data for the rad18 strain (AID 177); conditions: S. cerevisiae rad18 mutant growth inhibition, stronger effect = higher value
In short: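 Inhibition values reflect reduced yeast growth compared with vehicle-treated controls, using a strain engineered with a DNA damage repair defect.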

[16] = NCI Yeast Anticancer Drug Screen. Data for the wt1 strain (AID 149);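 note: 0% = growth of vehicle-treated wt1 cultures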; conditions: S. cerevisiae wt1 strain (SPY 50644) growth inhibition, stronger effect = higher value
In short: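 Each compound is tested on wt1 yeast and the loss of growth versus vehicle gives the inhibition value.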

[17] = at 5.0 µM (retest, dose inferred, filed as 0.5)
[18] = at 50.0 µM (retest, dose inferred, filed as 5.0)

Measured: growth inhibition

COc1cccc2c1C(=O)c1c(O)c3c(c(O)c1C2=O)CC(O)(C(O)CO)CC3OC1CC(N2CCOCC2)C(O)C(C)O1 (stereo unspecified)
active: [1]; at 1.2 µM 96% | [1]; at 3.7 µM 96% | [1]; at 11.0 µM 96% | [1]; at 33.0 µM 96% | [1]; at 100.0 µM 96% | [2]; at 1.2 µM 84% | [2]; at 3.7 µM 96% | [2]; at 11.0 µM 97% | [2]; at 33.0 µM 97% | [2]; at 100.0 µM 97% | [3]; at 1.2 µM 97% | [3]; at 3.7 µM 97% | [3]; at 11.0 µM 97% | [3]; at 33.0 µM 98% | [3]; at 100.0 µM 97% | [4]; at 1.2 µM 96% | [4]; at 3.7 µM 97% | [4]; [17] 98% | [4]; at 11.0 µM 97% | [4]; at 33.0 µM 97% | [4]; [18] 98% | [4]; at 100.0 µM 97% | [5]; at 1.2 µM 97% | [5]; at 3.7 µM 97% | [5]; [17] 99% | [5]; at 11.0 µM 98% | [5]; at 33.0 µM 98% | [5]; [18] 99% | [5]; at 50.0 µM 91.3% | [5]; at 100.0 µM 98% | [6]; at 1.2 µM 95% | [6]; at 3.7 µM 96% | [6]; at 11.0 µM 96% | [6]; at 33.0 µM 97% | [6]; at 100.0 µM 97% | [7]; [18] 90% | [7]; at 50.0 µM 91.5% | [8]; at 1.2 µM 96% | [8]; at 3.7 µM 97% | [8]; at 11.0 µM 97% | [8]; at 33.0 µM 98% | [8]; at 100.0 µM 98% | [9]; at 50.0 µM 90.8% | [10]; at 1.2 µM 98% | [10]; at 3.7 µM 98% | [10]; at 11.0 µM 98% | [10]; at 33.0 µM 98% | [10]; [18] 93% | [10]; at 50.0 µM 93.5% | [10]; at 100.0 µM 98% | [11]; at 1.2 µM 96% | [11]; at 3.7 µM 97% | [11]; at 11.0 µM 96% | [11]; at 33.0 µM 97% | [11]; at 100.0 µM 98% | [12]; at 1.2 µM 97% | [12]; at 3.7 µM 97% | [12]; at 11.0 µM 97% | [12]; at 33.0 µM 98% | [12]; at 100.0 µM 98% | [13]; at 1.2 µM 97% | [13]; at 3.7 µM 97% | [13]; at 11.0 µM 97% | [13]; at 33.0 µM 98% | [13]; at 100.0 µM 98% | [14]; [17] 99% | [14]; [18] 98% | [14]; at 50.0 µM 91.1% | [15]; at 1.2 µM 96% | [15]; at 3.7 µM 96% | [15]; at 11.0 µM 97% | [15]; at 33.0 µM 97% | [15]; at 100.0 µM 98%
inactive: [4]; at 50.0 µM 56.9% | [7]; [17] 22% | [9]; [17] 18% | [9]; [18] 61% | [10]; [17] 25%

O=[N+]([O-])c1ccc(N/N=C/Cc2ccccc2)c([N+](=O)[O-])c1
inactive: [1]; at 1.2 µM -3% | [1]; at 3.7 µM -4% | [1]; at 11.0 µM -2% | [1]; at 33.0 µM 2% | [1]; at 100.0 µM 2% | [16]; at 1.2 µM -1% | [16]; at 3.7 µM -2% | [16]; at 11.0 µM -3% | [16]; at 33.0 µM -6% | [16]; at 100.0 µM -12% | [3]; at 1.2 µM -2% | [3]; at 3.7 µM 1% | [3]; at 11.0 µM -1% | [3]; at 33.0 µM -2% | [3]; at 100.0 µM 13% | [4]; at 1.2 µM 0% | [4]; at 3.7 µM -2% | [4]; [17] 5% | [4]; at 11.0 µM 4% | [4]; at 33.0 µM 8% | [4]; [18] 20% | [4]; at 50.0 µM -3.75% | [4]; at 100.0 µM -2% | [5]; at 1.2 µM -4% | [5]; at 3.7 µM -1% | [5]; [17] 1% | [5]; at 11.0 µM 2% | [5]; at 33.0 µM 6% | [5]; [18] 12% | [5]; at 50.0 µM 30.8% | [5]; at 100.0 µM 4% | [6]; at 1.2 µM -5% | [6]; at 3.7 µM -2% | [6]; at 11.0 µM 2% | [6]; at 33.0 µM 7% | [6]; at 100.0 µM 3% | [7]; [17] 3% | [7]; [18] 45% | [7]; at 50.0 µM 25% | [8]; at 1.2 µM -3% | [8]; at 3.7 µM 1% | [8]; at 11.0 µM 4% | [8]; at 33.0 µM 0% | [8]; at 100.0 µM -1% | [10]; at 1.2 µM 2% | [10]; at 3.7 µM 2% | [10]; [17] 9% | [10]; at 11.0 µM 12% | [10]; at 33.0 µM 27% | [10]; at 50.0 µM 67.2% | [10]; at 100.0 µM 39% | [11]; at 1.2 µM 4% | [11]; at 3.7 µM 5% | [11]; at 11.0 µM 5% | [11]; at 33.0 µM 6% | [11]; at 100.0 µM 5% | [14]; [17] 1% | [14]; [18] 29% | [14]; at 50.0 µM 12.1%
active: [10]; [18] 74%

COc1cc2ccnc(-c3c4ccccc4c(N)c4c(OC)c(OC)ccc34)c2cc1OC
inactive: [1]; at 1.2 µM 5% | [1]; at 3.7 µM 20% | [1]; at 11.0 µM 60% | [16]; at 1.2 µM -4% | [16]; at 3.7 µM -5% | [16]; at 11.0 µM -5% | [16]; at 33.0 µM -4% | [16]; at 100.0 µM 30% | [3]; at 1.2 µM -1% | [3]; at 3.7 µM -1% | [3]; at 11.0 µM 0% | [3]; at 33.0 µM 2% | [3]; at 100.0 µM 50% | [4]; at 1.2 µM 16% | [4]; at 3.7 µM 50% | [4]; at 50.0 µM 19.3% | [5]; at 1.2 µM -1% | [5]; at 3.7 µM 2% | [5]; [17] 33% | [5]; at 11.0 µM 1% | [5]; at 33.0 µM 7% | [5]; [18] 33% | [5]; at 50.0 µM -2.3% | [5]; at 100.0 µM 46% | [6]; at 1.2 µM 1% | [6]; at 3.7 µM 1% | [6]; at 11.0 µM 3% | [6]; at 33.0 µM 8% | [6]; at 100.0 µM 43% | [7]; [17] 24% | [7]; [18] 24% | [7]; at 50.0 µM -13.9% | [8]; at 1.2 µM -1% | [8]; at 3.7 µM 7% | [8]; at 11.0 µM 9% | [8]; at 33.0 µM 17% | [8]; at 100.0 µM 37% | [9]; [17] 22% | [9]; [18] 22% | [9]; at 50.0 µM 10.8% | [10]; at 1.2 µM -5% | [10]; at 3.7 µM 1% | [10]; [17] -3% | [10]; at 11.0 µM 9% | [10]; at 33.0 µM -4% | [10]; [18] -3% | [10]; at 50.0 µM 6.45% | [10]; at 100.0 µM 24% | [12]; at 1.2 µM -4% | [12]; at 3.7 µM -2% | [12]; at 11.0 µM 0% | [12]; at 33.0 µM 2% | [12]; at 100.0 µM 52% | [13]; at 1.2 µM -1% | [13]; at 3.7 µM 1% | [13]; at 11.0 µM 6% | [13]; at 33.0 µM 23% | [14]; [17] 23% | [14]; [18] 23% | [15]; at 1.2 µM 0% | [15]; at 3.7 µM -5% | [15]; at 11.0 µM 8% | [15]; at 33.0 µM 31%
active: [1]; at 33.0 µM 86% | [1]; at 100.0 µM 93% | [4]; [17] 78% | [4]; at 11.0 µM 77% | [4]; at 33.0 µM 90% | [4]; [18] 78% | [4]; at 100.0 µM 94% | [13]; at 100.0 µM 70% | [14]; at 50.0 µM 72.7% | [15]; at 100.0 µM 74%
